From PubChem BioAssay AID602393 (Broad Institute, 2012)
Among all 350,000 compounds or so, about 7,000 (2%) were called active. Many of the other results were omitted from the sample, so actives are more common in it than they were. A number with no mark means an inactive call. Cut-off read from the data, not from the text of the source: active = activation above about 40%; inconclusive = no clear call, values can overlap the other calls; inactive = below that.

Assay: raisers of Bmi1 knock-in reporter signal – mouse ES cells, Bmi1 luciferase knock-in, single point, esBAF inhibitor project, primary screen (AID 602393);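 note: 0% = median of the plate's neutral control wells and 100% = double that signal; a rise in the Bmi1 reporter signal indicates esBAF inhibition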
Details: 24 h, at 12.5 µM, stronger effect = higher value, 100% = twice the neutral-well signal

In order of rising reporter increase:
1. CCCC(=O)Nc1nc2ccc(NC(=O)c3c(F)c(F)c(OC)c(F)c3F)cc2s1  -33%
2. CC(=O)Nc1cccc(-c2cc(NC(C)=O)c3ncc(-c4ccccc4)n3c2)c1  -27.3%
3. CCOC(=O)C1(CCOc2ccccc2)CCN(Cc2cc(OC)cc(OC)c2)CC1  -7.06%
4. O=c1c2cc(Br)ccc2nc(-c2cccc(Cl)c2)n1O  -7.05%
5. COCC(=O)N1C[C@@H]2[C@H](c3ccccc31)[C@@H](CO)N2C(=O)C1CC1  -6.95%
6. O=C(c1cc(-c2ccc(O)cc2)on1)N1CCOCC1  -6.48%
7. C[C@@H]1CN([C@@H](C)CO)C(=O)c2cc(NS(=O)(=O)c3ccccc3)ccc2O[C@@H](C)CCCCO[C@H]1CN(C)S(=O)(=O)c1cccs1  -5.79%
8. CCOC(=O)C1(Cc2cccc(OC)c2)CCN(C(C)CC(C)(C)O)CC1 (stereo not drawn)  -4.88%
9. COc1cccc(S(=O)(=O)N(C)C[C@@H]2Oc3cc(C4=CCCCC4)ccc3S(=O)(=O)N([C@H](C)CO)C[C@H]2C)c1  -4.77%
10. COc1cccc(C(=O)NCCSc2ccc(Br)cc2)c1  -4.36%
11. O=C(OCC(O)C(O)COC(=O)c1ccccc1)c1ccccc1 (stereo not drawn)  -4.1%
12. COc1ccccc1C(=O)N1C[C@H]2[C@@H](c3ccccc31)[C@H](CO)N2C(=O)C1CC1  -3.8%
13. COc1cccc(S(=O)(=O)N[C@H]2C=C[C@H](CC(=O)NC3Cc4ccccc4C3)O[C@H]2CO)c1  -3.77%
14. C[C@H](O)C#Cc1ccc2c(c1)O[C@H](CN(C)C)[C@@H](C)CN([C@H](C)CO)S2(=O)=O  -3.76%
15. O=C(C[C@@H]1C=C[C@@H](NC(=O)c2cccnc2)[C@H](CO)O1)NCCN1CCCCC1  -3.44%
16. CCNC(=O)[C@@H]1[C@@H](CO)[C@@H]2Cn3c(ccc(-c4ccncc4)c3=O)[C@@H]2N1Cc1cc(F)ccc1F  -2.84%
17. CC(=O)NC(c1ccccc1)c1nc(-c2cccc(C(C)C)c2)cs1 (stereo not drawn)  -2.45%
18. Cc1ccc2[nH]c(=O)c(COC(=O)c3ccccn3)cc2c1  -2.11%
19. CN(C)CC(=O)Nc1ccc2c(c1)[C@H]1C[C@@H](CC(=O)NCc3ccccn3)O[C@@H](CO)[C@H]1O2  -2.09%
20. C[C@@H]1CN([C@H](C)CO)C(=O)c2cc(C#CC3CC3)cnc2O[C@@H]1CN(C)Cc1ccccn1  -2.08%
21. C[C@H](CO)N1C[C@H](C)[C@H](CN(C)Cc2ccncc2)Oc2ccc(N(C)C)cc2C1=O  -1.91%
22. COc1ccc(S(=O)(=O)Nc2ccc3c(c2)C(=O)N([C@@H](C)CO)C[C@H](C)[C@@H](CN(C)C(=O)c2ccccc2)OCCCC[C@H](C)O3)cc1  -1.88%
23. CC(C)Cc1nnc(NC(=O)CCNC(=O)c2ccccc2Cl)s1  -1.82%
24. COc1cccc(CNC(=O)C[C@@H]2CC[C@@H]3[C@H](COc4ccc(NC(C)=O)cc4C(=O)N3C)O2)c1  -1.5%
25. COCC(=O)N1C[C@@H](C)[C@H](OC)CN(C)C(=O)c2ccc(NC(=O)c3ccc(F)cc3)cc2OC[C@H]1C  -1.39%
26. CCOc1ccc(NC(=O)C/C(C)=N/NC(=O)Cc2cccs2)cc1  -1.12%
27. Clc1ccc(CN2CCCCCC2)cc1Cl  -0.902%
28. CCCNC(=O)N(C)C[C@H]1Oc2cc(C#C[C@@H](C)O)ccc2S(=O)(=O)N([C@H](C)CO)C[C@H]1C  -0.613%
29. COCC(=O)N[C@@H]1C=C[C@@H](CC(=O)N2CCCCC2)O[C@@H]1CO  0.0415%
30. CNC(=O)C[C@H]1CC[C@@H]2[C@@H](COc3ccc(NC(=O)c4ccc(F)c(F)c4)cc3C(=O)N2C)O1  0.615%
31. C[C@@H]1CCCCO[C@H](CN(C)C(=O)CCC(F)(F)F)[C@H](C)CN([C@@H](C)CO)C(=O)c2cc(NC(=O)CCCCCC(=O)Nc3ccccc3N)ccc2O1  1.1%
32. COc1cccc(C(=O)Nc2nnc(S(=O)(=O)N3CCOCC3)s2)c1  1.13%
33. CC(=O)NC(c1cccc(F)c1)c1nc(-c2cccc(F)c2)cs1 (stereo not drawn)  1.42%
34. O=C(Cc1cccs1)Nc1ccc([N+](=O)[O-])cc1  1.47%
35. CO[C@@H]1CN(C)C(=O)c2cc(NC(=O)c3ccc4c(c3)OCO4)ccc2OC[C@H](C)N(CCC(F)(F)F)C[C@H]1C  1.54%
36. C[C@@H]1CN([C@@H](C)CO)C(=O)Cc2cc(NC(=O)Nc3ccc(F)cc3)ccc2O[C@@H]1CN(C)C(=O)NC1CCCCC1  1.74%
37. CCOC(=O)c1[nH]c2ccc(C)cc2c1N=C(C)N(C)C  1.77%
38. COc1cccc(-c2cnc3c(c2)C(=O)N([C@H](C)CO)C[C@@H](C)[C@H](CN(C)Cc2ccc(F)cc2)O3)c1  1.81%
39. CCOc1ccc(-n2c(SCC(=O)Nc3ccc(OC)cc3)nc3sc4c(c3c2=O)CCN(C)C4)cc1  1.84%
40. CCCNC(=O)N1[C@H](CNC(C)=O)[C@@H](c2ccc(C3=CCCC3)cc2)[C@@H]1CO  2.55%
41. O=c1cc(CN2CCCCCCC2)c2c(ccc3ccccc32)o1  2.61%
42. Cc1ccc(S(=O)(=O)Nc2ccc3c(c2)C(=O)N([C@@H](C)CO)C[C@@H](C)[C@H](CN(C)Cc2ccncc2)O3)cc1  2.63%
43. C/C=C/c1ccc([C@H]2[C@@H](CO)N(C(C)=O)[C@H]2CNC(=O)c2ccncc2)cc1  2.82%
44. O=S(=O)(N[C@H]1CC[C@@H](CCNS(=O)(=O)c2ccccc2Cl)O[C@@H]1CO)c1ccccc1  2.98%
45. O=C(C[C@H]1CC[C@@H](NC(=O)Cc2ccccn2)[C@H](CO)O1)NCCc1ccccc1  3.63%
46. COc1cccc(C(O)c2nc(-c3ccc(C)c(C)c3)cs2)c1 (stereo not drawn)  3.8%
47. O=C(C[C@@H]1C=C[C@@H](NC(=O)c2ccc3c(c2)OCO3)[C@H](CO)O1)NC1Cc2ccccc2C1  4.12%
48. C[C@H](NC(=O)c1ccccc1)C(=O)OCC(=O)c1c[nH]c2ccccc12  4.74%
49. CCOc1ccc(-n2c(SCC(=O)OC)nc3sc4c(c3c2=O)CCN(C)C4)cc1  4.82%
50. Cc1noc(C)c1S(=O)(=O)N(C)C[C@@H]1OCCCC[C@@H](C)Oc2ccc(NC(=O)c3ccccc3)cc2C(=O)N([C@@H](C)CO)C[C@@H]1C  4.85%
51. CCOc1ncccc1C(=O)OCC(=O)c1c[nH]c2ccccc12  5.19%
52. CN(C)CC(=O)Nc1ccc2c(c1)[C@@H]1C[C@H](CC(=O)NCC3CC3)O[C@@H](CO)[C@@H]1O2  5.49%
53. COc1ccc(-c2cc(C(=O)N3CCN(c4ccc(F)cc4)CC3)no2)cc1  5.86%
54. COc1cccc(-c2cnc3c(NC(C)=O)cc(-c4cccc(NC(C)=O)c4)cn23)c1  6.31%
55. CC(C)NC(=O)Nc1ccc2c(c1)C(=O)N(C)[C@@H]1CC[C@H](CC(=O)NCC3CCCCC3)O[C@@H]1CO2  7.05%
56. COc1cc(/C=N/N2CCN(c3ccccc3)CC2)ccc1OC(C)=O  7.78%
57. Cc1ccc(S(=O)(=O)c2c(COC(=O)c3cccc(Cl)c3)c(-c3ccccc3)nn2C)cc1  12.1%
58. C[C@@H]1CCCCO[C@@H](CN(C)C(=O)C2CCCCC2)[C@H](C)CN([C@H](C)CO)C(=O)c2cc(NC(=O)CCC(F)(F)F)ccc2O1  15.7%
59. COCC1CCCN(C(=O)c2ccc3oc(C(C)C)nc3c2)C1 (stereo not drawn)  21.9%
60. COCC1CCN(C(=O)c2ccc3oc(Cc4ccccc4)nc3c2)C1 (stereo not drawn)  22.8%
61. COc1cc(NC(=O)c2ccc(-c3csc(C)n3)cc2)c(OC)cc1Cl  23.9%
62. COc1ccccc1N1CCN(/N=C\C(Br)=C\c2ccccc2)CC1  24.6%

In the case of `CCOC(=O)c1cc2cc(C)ccc2[nH]1`, the reporter increase is reported as 70.2% (active).
For `O=C(CCNC(=O)c1ccccc1)Nc1nc2ccccc2s1`, the reporter increase was 59.5% (active).
For `CCOC(=O)c1ccc(NC(=O)Cc2cccs2)cc1`, the reporter increase was 49.7% (active).
For `O=C(OCc1ccc(-c2ccccc2)cc1)c1cccc(O)c1`, the reporter increase was 56.3% (active).
For `O=C(OCC(=O)c1c[nH]c2ccccc12)c1cccc(O)c1`, the reporter increase was 96.8% (active).
With `O=C(c1cc(-c2ccc(Cl)cc2)on1)N1CCN(c2ccccc2)CC1` the reporter increase was 60.8% (active).
In the case of `COc1ccccc1NC(=O)CSc1nc2sc3c(c2c(=O)n1-c1ccccc1)CCN(C)C3`, the reporter increase is reported as 50.8% (active).
For `COc1cccc(C(=O)Nc2cc3c(cc2Br)OCCCO3)c1`, the reporter increase was 82% (active).
In the case of `c1ccc2cc3[nH]c(CN4CCCCC4)nc3cc2c1`, the reporter increase is reported as 43.8% (active).
In the case of `O=C(/C(=C/c1cccc(Cl)c1)c1nc2ccccc2[nH]1)c1ccccc1`, the reporter increase is reported as 98.1% (active).
For `COCC1CCN(C(=O)CCc2nnc(C3(c4ccc(Cl)cc4)CCC3)o2)C1` (stereo not drawn), the reporter increase was 52% (active).
For `CCOC(=O)C1(Cc2cccc(OC)c2)CCCN(C(=O)CCSC)C1` (stereo not drawn), the reporter increase was 51.6% (active).
In the case of `CC(=O)Nc1cccc(-c2cnc3ccccc3n2)c1`, the reporter increase is reported as 72.3% (active).
With `COc1ccc(-c2csc(Nc3cccc(C)n3)n2)cc1OC` the reporter increase was 86.6% (active).
In the case of `CC(=O)Nc1cccc(-c2csc(Nc3cccc(C)n3)n2)c1`, the reporter increase is reported as 51.5% (active).
For `COc1ccccc1N1CCN(/N=C/c2ccc(O)cc2O)CC1`, the reporter increase was 60.9% (active).
